Source: the supplement of paper PMC10849652
Of roughly 7,900 targets only a part is listed; those with a hit were picked by preference. About 0.6% of all pairs of compound and target were hits.

Experiments:
Assay in all cases: log2 fold change, soluble protein after heating vs DMSO (PISA); higher = thermal stabilisation; K562 cells, 10 uM, 30 min; active = over 0.2 and 3.5 SD of the protein, either way, in both replicates (recomputed)
erlotinib = compound: C#Cc1cccc(Nc2ncnc3cc(OCCOC)c(OCCOC)cc23)c1 [erlotinib]
Outline: (§1)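 Thermal stability values are relative to control samples and come from duplicates. They are expressed as log2 fold changes. For measurement, K562 cells (2×10^6 cells/mL) received 10 μM compound for 30 min, and aliquots were heated for 3 min over 48°C-58°C, pooled, and extracted at 4°C in PBS with 0.5% NP-40. Soluble protein, the supernatant after 21,000xg for 90 min, was quantified by TMTpro 16plex LC-MS/MS with equalised channel sums.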

[1] = compound: C/C(=N\NC(=O)C1=CC(=CC=C1)S(=O)(=O)N2CCOCC2)/C3=C(C=CC(=C3)Cl)O
Outline: as §1

[2] = compound: C1=CC(=C(C=C1Cl)C2=NC3=NC=CN=C3C(=N2)NC4=CC=NC=C4)F
Outline: as §1

[3] = compound: C1=CC(=CC=C1C2=NC3=C(N2)C=C(C=C3)C(=O)N)OC4=CC=C(C=C4)Cl
Outline: as §1

[4] = compound: C1=CC2=C(C=CC(=C2)/C=C\3/C(=O)NC(=NCC4=CC=CS4)S3)N=C1
Outline: as §1

[5] = compound: C1=CC2=NC=CN=C2C=C1/C=C/3\C(=O)NC(=O)S3
Outline: as §1

[6] = compound: C1=CC=C(C=C1)C2=NC(=C(N2)C3=CC=NC=C3)C4=CC(=C(C=C4)Cl)O
Outline: as §1

[7] = compound: C1=CC=C2C(=C1)C3=NNC4=CC=CC(=C43)C2=O
Outline: as §1

[8] = compound: C1CCN(C1)C(=O)NC2=CC=CC(=C2)NC3=NC=C(C(=N3)NCCC4=CN=CN4)Br
Outline: as §1

[9] = compound: C1CN(CCC1(CC2=CC=C(C=C2)Cl)N)C3=NC=NC4=C3C=CN4
Outline: as §1

Measured: log2 fold change

UPF3B (UniProt Q9BZI7)
active: [2] -0.703
inactive: erlotinib -0.108 | [1] -0.149 | [3] 0.088 | [4] -0.053 | [5] -0.072 | [6] -0.019 | [7] -0.016 | [8] 0.117 | [9] -0.097

WDHD1 (UniProt O75717)
inactive: erlotinib 0.007 | [1] 0.173 | [2] 0.093 | [3] -0.002 | [4] 0.026 | [5] 0.038 | [6] -0.02 | [7] -0.028 | [8] -0.031 | [9] -0.013

TOMM20 (UniProt Q15388)
inactive: erlotinib 0.073 | [1] -0.01 | [2] -0.013 | [3] 0.004 | [4] 0.012 | [5] 0.018 | [6] 0.049 | [7] -0.006 | [8] 0.007 | [9] 0.027

VDAC1 (UniProt P21796)
Chain of UniProt P21796 (P21796 whole entry, looked up): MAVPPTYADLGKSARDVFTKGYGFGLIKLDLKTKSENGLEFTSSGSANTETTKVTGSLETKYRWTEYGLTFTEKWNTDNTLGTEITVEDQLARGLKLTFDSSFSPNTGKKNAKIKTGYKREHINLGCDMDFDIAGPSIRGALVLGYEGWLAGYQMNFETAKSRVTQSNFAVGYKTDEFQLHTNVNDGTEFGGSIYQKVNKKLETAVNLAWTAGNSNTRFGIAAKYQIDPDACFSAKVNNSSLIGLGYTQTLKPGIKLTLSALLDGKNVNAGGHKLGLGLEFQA
inactive: erlotinib -0.006 | [1] 0 | [2] 0.039 | [3] -0.003 | [4] -0.023 | [5] 0.006 | [6] -0.004 | [7] 0.005 | [8] 0.006 | [9] 0.067

TSC2 (UniProt P49815)
inactive: erlotinib 0.276 | [1] -0.047 | [2] -0.104 | [3] -0.297 | [4] -0.025 | [5] -0.135 | [6] 0.06 | [7] 0.063 | [8] -0.001 | [9] 0.199

WDR11 (UniProt Q9BZH6)
Chain of UniProt Q9BZH6 (Q9BZH6 whole entry, looked up): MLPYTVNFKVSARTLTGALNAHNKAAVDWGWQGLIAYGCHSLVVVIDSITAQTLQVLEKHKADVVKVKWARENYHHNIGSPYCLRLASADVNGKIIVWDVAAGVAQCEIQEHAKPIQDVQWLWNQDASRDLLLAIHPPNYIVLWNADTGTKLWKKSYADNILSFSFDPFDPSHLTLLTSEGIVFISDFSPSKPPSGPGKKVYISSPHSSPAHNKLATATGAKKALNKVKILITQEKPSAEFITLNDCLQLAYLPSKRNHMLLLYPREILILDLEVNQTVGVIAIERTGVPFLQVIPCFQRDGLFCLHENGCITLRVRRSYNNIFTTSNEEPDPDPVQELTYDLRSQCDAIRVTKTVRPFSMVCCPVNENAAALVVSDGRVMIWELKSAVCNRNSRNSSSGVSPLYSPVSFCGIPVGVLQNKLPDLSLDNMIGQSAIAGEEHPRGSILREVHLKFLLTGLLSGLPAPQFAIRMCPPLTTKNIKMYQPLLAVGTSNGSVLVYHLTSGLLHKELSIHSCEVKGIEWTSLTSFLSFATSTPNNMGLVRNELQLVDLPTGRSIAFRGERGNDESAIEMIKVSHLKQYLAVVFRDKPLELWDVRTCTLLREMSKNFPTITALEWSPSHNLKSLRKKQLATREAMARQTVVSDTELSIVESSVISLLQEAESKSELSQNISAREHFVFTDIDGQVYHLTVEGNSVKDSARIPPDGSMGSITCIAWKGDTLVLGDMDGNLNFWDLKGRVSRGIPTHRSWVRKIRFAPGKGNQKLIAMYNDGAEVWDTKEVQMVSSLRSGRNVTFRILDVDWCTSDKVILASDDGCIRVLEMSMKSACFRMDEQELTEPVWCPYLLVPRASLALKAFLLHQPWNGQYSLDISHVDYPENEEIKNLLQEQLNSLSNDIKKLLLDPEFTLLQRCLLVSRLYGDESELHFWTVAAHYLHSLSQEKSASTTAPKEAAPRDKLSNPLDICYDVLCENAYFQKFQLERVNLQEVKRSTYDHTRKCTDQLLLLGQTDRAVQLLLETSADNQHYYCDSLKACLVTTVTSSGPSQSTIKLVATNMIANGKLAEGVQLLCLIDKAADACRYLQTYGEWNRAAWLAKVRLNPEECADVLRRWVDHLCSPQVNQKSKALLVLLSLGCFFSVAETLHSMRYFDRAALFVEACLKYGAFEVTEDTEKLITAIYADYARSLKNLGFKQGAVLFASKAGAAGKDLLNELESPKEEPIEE
inactive: erlotinib 0.103 | [1] -0.081 | [2] 0.145 | [3] -0.004 | [4] 0.115 | [5] 0.067 | [6] -0.168 | [7] 0.005 | [8] 0.091 | [9] 0.023

TNFRSF8 (UniProt P28908)
Chain of UniProt P28908 (P28908 whole entry, looked up): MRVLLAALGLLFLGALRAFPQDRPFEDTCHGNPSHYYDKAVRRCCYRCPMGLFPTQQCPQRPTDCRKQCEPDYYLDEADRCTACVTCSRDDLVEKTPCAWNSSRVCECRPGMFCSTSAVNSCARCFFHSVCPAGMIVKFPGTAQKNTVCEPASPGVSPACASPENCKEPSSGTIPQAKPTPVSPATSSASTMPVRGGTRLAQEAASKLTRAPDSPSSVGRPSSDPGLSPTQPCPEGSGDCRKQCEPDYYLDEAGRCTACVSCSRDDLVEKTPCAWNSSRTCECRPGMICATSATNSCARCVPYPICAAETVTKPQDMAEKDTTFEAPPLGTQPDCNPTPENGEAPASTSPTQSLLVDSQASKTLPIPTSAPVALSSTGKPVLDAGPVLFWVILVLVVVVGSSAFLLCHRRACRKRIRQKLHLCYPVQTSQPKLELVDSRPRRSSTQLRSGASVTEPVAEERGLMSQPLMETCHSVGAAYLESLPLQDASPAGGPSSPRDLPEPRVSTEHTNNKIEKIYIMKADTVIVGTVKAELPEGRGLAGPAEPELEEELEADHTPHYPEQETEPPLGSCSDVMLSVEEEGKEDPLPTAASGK
inactive: erlotinib 0.009 | [1] 0.017 | [2] -0.015 | [3] 0.006 | [4] -0.109 | [5] 0.024 | [6] -0.062 | [7] -0.061 | [8] -0.046 | [9] 0.05

WBP4 (UniProt O75554)
Chain of UniProt O75554 (O75554 whole entry, looked up): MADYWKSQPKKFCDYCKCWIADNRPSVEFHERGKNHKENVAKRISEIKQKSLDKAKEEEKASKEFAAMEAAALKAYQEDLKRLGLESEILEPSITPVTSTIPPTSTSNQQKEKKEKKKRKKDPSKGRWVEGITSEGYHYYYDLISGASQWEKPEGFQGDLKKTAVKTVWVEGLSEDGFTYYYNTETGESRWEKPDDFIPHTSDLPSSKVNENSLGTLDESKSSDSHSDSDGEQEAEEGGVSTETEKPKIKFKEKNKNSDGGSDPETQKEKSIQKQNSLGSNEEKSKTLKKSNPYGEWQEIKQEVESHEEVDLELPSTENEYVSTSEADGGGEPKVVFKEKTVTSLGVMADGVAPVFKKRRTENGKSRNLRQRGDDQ
inactive: erlotinib 0 | [1] -0.07 | [2] 0.04 | [3] 0.009 | [4] -0.082 | [5] 0.031 | [6] -0.059 | [7] -0.055 | [8] 0.031 | [9] 0.036

WDR4 (UniProt P57081)
inactive: erlotinib 0.058 | [1] 0.106 | [2] 0.131 | [3] -0.012 | [4] -0.046 | [5] 0.223 | [6] 0.061 | [7] 0.011 | [8] 0.031 | [9] 0.053

USP9X (UniProt Q93008)
inactive: erlotinib 0.012 | [1] 0.06 | [2] -0.012 | [3] -0.029 | [4] 0.026 | [5] 0.008 | [6] 0.013 | [7] -0.033 | [8] 0.002 | [9] -0.002

TMTC3 (UniProt Q6ZXV5)
inactive: erlotinib 0 | [1] 0 | [2] 0.007 | [3] 0.023 | [4] 0.042 | [5] 0.002 | [6] 0.001 | [7] -0.001 | [8] -0.064 | [9] -0.014

WNK1 isoform 7 (UniProt Q9H4A3)
inactive: erlotinib 0.043 | [1] 0.014 | [2] 0.012 | [3] -0.003 | [4] 0.026 | [5] 0.006 | [6] -0.046 | [7] 0.021 | [8] -0.028 | [9] -0.02

VPS18 (UniProt Q9P253)
inactive: erlotinib 0.026 | [1] 0.065 | [2] 0.019 | [3] 0.023 | [4] 0.04 | [5] 0.04 | [6] -0.086 | [7] -0.012 | [8] -0.006 | [9] -0.024

VPS11 (UniProt Q9H270)
inactive: erlotinib -0.041 | [1] 0.099 | [2] 0.015 | [3] 0.005 | [4] 0.058 | [5] 0.068 | [6] 0.03 | [7] -0.011 | [8] 0.002 | [9] 0.027

TMEM41A (UniProt Q96HV5)
inactive: erlotinib 0.013 | [1] 0.046 | [2] -0.02 | [3] -0.014 | [4] 0.024 | [5] 0.037 | [6] -0.04 | [7] 0.013 | [8] -0.069 | [9] 0.033

VTI1B (UniProt Q9UEU0)
inactive: erlotinib 0.011 | [1] -0.008 | [2] -0.023 | [3] -0.02 | [4] 0 | [5] 0.03 | [6] -0.055 | [7] -0.036 | [8] 0.022 | [9] 0.046

UBE2J1 (UniProt Q9Y385)
inactive: erlotinib 0.053 | [1] 0.063 | [2] -0.033 | [3] 0.045 | [4] 0.148 | [5] 0.054 | [6] 0.043 | [7] 0.036 | [8] -0.097 | [9] 0.012

WDR7 (UniProt Q9Y4E6)
Chain of UniProt Q9Y4E6 (Q9Y4E6 whole entry, looked up): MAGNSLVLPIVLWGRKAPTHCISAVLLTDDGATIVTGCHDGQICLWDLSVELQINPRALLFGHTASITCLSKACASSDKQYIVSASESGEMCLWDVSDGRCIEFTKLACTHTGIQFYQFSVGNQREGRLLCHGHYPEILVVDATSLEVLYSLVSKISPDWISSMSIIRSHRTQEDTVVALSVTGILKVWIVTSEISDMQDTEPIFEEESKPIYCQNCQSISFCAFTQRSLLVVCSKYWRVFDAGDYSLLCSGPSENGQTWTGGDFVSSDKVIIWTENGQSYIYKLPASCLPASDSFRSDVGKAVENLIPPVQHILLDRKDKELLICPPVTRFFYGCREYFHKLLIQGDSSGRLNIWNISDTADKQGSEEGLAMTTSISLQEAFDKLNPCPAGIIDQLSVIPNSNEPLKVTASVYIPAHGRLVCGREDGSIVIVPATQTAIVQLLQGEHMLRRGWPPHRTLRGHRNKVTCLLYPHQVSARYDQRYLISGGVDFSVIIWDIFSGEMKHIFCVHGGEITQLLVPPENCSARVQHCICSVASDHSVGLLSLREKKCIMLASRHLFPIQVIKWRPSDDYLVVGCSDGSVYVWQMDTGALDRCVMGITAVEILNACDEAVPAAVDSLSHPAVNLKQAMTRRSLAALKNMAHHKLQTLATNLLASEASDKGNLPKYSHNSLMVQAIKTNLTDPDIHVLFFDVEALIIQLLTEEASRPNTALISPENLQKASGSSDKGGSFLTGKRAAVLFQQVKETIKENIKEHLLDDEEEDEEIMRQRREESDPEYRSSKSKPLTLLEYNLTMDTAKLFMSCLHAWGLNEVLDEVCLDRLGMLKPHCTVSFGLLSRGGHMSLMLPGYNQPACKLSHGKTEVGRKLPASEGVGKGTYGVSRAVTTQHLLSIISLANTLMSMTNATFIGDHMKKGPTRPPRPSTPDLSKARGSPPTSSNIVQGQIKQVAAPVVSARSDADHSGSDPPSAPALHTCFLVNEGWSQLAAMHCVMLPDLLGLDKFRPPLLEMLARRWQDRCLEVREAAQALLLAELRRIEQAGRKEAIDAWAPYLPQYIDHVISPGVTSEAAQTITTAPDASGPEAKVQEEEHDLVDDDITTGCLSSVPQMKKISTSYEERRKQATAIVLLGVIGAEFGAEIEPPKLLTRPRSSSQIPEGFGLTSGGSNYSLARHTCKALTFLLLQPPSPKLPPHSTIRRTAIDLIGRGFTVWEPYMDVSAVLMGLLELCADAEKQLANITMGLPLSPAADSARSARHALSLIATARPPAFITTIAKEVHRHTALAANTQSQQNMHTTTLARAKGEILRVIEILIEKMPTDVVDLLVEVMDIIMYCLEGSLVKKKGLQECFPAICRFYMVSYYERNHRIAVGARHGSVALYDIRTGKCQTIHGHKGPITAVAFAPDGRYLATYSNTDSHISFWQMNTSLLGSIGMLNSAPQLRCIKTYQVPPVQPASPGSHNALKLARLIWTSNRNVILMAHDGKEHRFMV
inactive: erlotinib 0.06 | [1] 0.074 | [2] 0.065 | [3] -0.049 | [4] 0.092 | [5] -0.001 | [6] 0.099 | [7] 0.028 | [8] -0.009 | [9] -0.02

TNPO2 (UniProt O14787)
inactive: erlotinib 0.075 | [1] 0.115 | [2] 0.033 | [3] -0.064 | [4] 0.077 | [5] 0.017 | [6] 0.018 | [7] -0.008 | [8] 0.027 | [9] -0.008

TMEM87B (UniProt Q96K49)
inactive: erlotinib 0.035 | [1] 0.059 | [2] -0.069 | [3] 0.013 | [4] 0.003 | [5] 0.055 | [6] 0.009 | [7] -0.143 | [8] -0.06 | [9] 0.047

TP53BP1 isoform 2 (UniProt Q12888)
inactive: erlotinib -0.011 | [1] 0.019 | [2] -0.017 | [3] -0.001 | [4] 0.012 | [5] 0.043 | [6] -0.024 | [7] -0.078 | [8] -0.057 | [9] -0.077

WDR62 isoform 4 (UniProt O43379)
inactive: erlotinib 0.046 | [1] 0.015 | [2] -0.118 | [3] 0.055 | [4] -0.016 | [5] 0.046 | [6] -0.05 | [7] -0.041 | [8] 0 | [9] 0.014

UBAP2L isoform 1 (UniProt Q14157)
inactive: erlotinib -0.126 | [1] 0.013 | [2] -0.003 | [3] 0.083 | [4] -0.06 | [5] -0.023 | [6] 0.04 | [7] -0.024 | [8] -0.082 | [9] 0.017

XPO1 (UniProt O14980)
inactive: erlotinib 0.019 | [1] 0.118 | [2] 0.045 | [3] -0.06 | [4] 0.061 | [5] 0.041 | [6] 0.051 | [7] -0.036 | [8] 0.002 | [9] -0.027

UBAP2L isoform 5 (UniProt Q14157)
inactive: erlotinib 0.057 | [1] -0.005 | [2] 0.005 | [3] 0 | [4] 0.013 | [5] 0.015 | [6] -0.029 | [7] -0.03 | [8] -0.007 | [9] 0.026

TMEM9 (UniProt Q9P0T7)
Chain of UniProt Q9P0T7 (Q9P0T7 whole entry, looked up): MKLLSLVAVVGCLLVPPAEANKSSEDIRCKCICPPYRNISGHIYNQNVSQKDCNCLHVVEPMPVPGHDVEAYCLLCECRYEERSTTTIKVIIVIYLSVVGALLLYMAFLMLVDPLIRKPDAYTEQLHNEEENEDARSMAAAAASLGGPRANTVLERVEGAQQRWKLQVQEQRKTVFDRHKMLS
inactive: erlotinib 0.014 | [1] 0.008 | [2] 0.254 | [3] -0.021 | [4] -0.034 | [5] -0.117 | [6] 0.037 | [7] -0.004 | [8] -0.053 | [9] -0.025

TRIM4 (UniProt Q9C037)
Chain of UniProt Q9C037 (Q9C037 whole entry, looked up): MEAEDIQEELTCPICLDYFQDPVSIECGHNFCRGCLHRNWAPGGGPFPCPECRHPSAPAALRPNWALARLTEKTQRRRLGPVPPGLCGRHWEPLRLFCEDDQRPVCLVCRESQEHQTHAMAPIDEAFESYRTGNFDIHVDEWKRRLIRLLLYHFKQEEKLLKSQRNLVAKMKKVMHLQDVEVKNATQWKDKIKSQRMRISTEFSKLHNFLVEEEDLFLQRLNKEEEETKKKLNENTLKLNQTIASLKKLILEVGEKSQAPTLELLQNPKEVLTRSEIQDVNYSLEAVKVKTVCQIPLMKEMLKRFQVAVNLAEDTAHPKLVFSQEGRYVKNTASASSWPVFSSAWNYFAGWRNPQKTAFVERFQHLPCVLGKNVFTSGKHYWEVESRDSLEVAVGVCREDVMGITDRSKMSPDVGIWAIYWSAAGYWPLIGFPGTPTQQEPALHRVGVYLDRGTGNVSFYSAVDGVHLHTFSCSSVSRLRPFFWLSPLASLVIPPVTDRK
inactive: erlotinib 0.004 | [1] 0.031 | [2] 0.035 | [3] -0.199 | [4] 0.002 | [5] -0.01 | [6] -0.029 | [7] 0.135 | [8] -0.111 | [9] -0.073

VPS72 isoform 2 (UniProt Q15906)
Chain of UniProt Q15906 (Q15906 whole entry, looked up): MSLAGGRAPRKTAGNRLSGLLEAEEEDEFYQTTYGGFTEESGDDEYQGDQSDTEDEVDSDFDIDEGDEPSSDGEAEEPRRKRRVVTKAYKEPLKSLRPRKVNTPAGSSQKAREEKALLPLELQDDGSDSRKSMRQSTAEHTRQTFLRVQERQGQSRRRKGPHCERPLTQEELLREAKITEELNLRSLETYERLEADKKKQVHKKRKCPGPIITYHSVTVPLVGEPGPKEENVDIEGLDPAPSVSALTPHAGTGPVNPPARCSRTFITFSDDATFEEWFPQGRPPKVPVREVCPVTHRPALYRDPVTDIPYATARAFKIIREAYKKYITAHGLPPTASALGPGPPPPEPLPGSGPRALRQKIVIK
inactive: erlotinib -0.017 | [1] -0.062 | [2] 0.053 | [3] -0.108 | [4] 0.04 | [5] -0.094 | [6] -0.054 | [7] -0.134 | [8] 0.056 | [9] 0.028

VARS2, A0A0G2JL52
inactive: erlotinib 0.012 | [1] 0.006 | [2] -0.002 | [3] 0 | [4] 0.046 | [5] -0.006 | [6] 0.026 | [7] 0.003 | [8] 0.006 | [9] -0.01

UBR2 (UniProt Q8IWV8)
inactive: erlotinib 0.019 | [1] 0.067 | [2] -0.108 | [3] 0.051 | [4] 0.045 | [5] 0.046 | [6] -0.08 | [7] -0.189 | [8] 0.016 | [9] 0.018
